High-throughput results deposited in PubChem by National Center for Advancing Translational Sciences (NCATS).
KDM5B inhibitor: blocks human KDM5B histone demethylase activity | Q9UGL1 | KDM5B demethylase, FDH-coupled NADH fluorescence (FDH is formaldehyde dehydrogenase) | Potency, µM (top dose mostly 57.7 µM), usual class: inhibitors | 220,000 compounds, 2.6% hits | AID 1347165; active = well fitted inhibition curve with a large enough effect; inconclusive = small, poorly fitted or top-dose-only effect; inactive = no such curve, though single readings can be large or run the other way; note: nearly all actives have a fitted effect of over 70% in size
Target sequence (Q9UGL1 whole entry, looked up): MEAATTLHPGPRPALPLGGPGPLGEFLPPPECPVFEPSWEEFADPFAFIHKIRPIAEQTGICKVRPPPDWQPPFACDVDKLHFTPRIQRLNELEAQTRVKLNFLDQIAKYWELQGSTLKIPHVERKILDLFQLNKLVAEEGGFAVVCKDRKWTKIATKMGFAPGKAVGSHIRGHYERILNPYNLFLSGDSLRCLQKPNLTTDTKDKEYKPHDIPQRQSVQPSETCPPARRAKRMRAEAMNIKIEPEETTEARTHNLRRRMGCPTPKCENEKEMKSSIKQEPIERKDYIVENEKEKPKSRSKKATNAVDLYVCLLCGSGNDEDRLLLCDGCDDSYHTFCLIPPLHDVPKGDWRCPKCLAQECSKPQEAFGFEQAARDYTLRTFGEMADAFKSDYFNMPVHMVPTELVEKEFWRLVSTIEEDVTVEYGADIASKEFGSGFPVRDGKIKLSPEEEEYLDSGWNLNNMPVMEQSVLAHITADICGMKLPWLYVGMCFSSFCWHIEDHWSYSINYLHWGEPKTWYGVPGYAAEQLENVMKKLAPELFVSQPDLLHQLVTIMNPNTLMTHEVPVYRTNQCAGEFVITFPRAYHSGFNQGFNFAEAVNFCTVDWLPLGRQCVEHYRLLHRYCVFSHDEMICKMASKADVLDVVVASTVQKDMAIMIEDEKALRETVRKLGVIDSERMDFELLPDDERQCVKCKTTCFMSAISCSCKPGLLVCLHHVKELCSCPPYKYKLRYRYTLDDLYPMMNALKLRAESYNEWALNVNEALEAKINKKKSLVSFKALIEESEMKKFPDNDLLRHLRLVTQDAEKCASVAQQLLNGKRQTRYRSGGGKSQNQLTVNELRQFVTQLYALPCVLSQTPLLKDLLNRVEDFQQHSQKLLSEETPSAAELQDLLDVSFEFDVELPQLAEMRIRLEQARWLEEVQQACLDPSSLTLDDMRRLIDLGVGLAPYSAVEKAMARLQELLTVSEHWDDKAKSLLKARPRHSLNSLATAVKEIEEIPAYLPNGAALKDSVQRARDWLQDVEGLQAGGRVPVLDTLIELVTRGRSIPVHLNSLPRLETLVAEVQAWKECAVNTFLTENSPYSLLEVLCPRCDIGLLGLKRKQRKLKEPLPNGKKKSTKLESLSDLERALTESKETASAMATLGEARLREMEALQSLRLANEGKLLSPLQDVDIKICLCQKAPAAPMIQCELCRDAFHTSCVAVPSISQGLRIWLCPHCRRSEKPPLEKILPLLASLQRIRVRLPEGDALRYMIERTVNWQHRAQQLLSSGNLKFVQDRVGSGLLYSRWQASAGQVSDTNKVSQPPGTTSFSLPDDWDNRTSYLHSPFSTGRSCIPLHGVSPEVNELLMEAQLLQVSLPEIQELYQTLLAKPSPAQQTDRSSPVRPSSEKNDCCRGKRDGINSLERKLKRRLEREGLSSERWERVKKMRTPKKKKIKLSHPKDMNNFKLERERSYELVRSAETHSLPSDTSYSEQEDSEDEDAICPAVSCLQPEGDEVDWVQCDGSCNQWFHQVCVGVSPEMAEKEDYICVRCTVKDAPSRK
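Compound dilutions met 200 nM (final) KDM5BΔAP for 10 min at room temperature before substrate addition. The substrate mix held 12.5 µM H3K4me3 with cofactors 25 µM α-ketoglutarate and 50 µM Fe²⁺. NADH signal gain over 30 min defined activity.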
IP6K1 inh: blocks human inositol hexakisphosphate kinase 1; activity change, % (series mostly up to about 58 µM); IP6K1 kinase, ADP-Glo luminescence, 2 h; hits give low values; 140,000 compounds, 0.81% hits; AID 1645851; in the data active = activity change below about -25%
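ADP-Glo luminescence measures ADP made by human IP6K1 during a 2 h RT reaction with ATP/IP6 (mix at 1.3 mM/130 uM); top library doses 57.5 and 19.1 uM final.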
Hits are given with their value; - = inactive; ? = inconclusive; . = no result shown. Rows were chosen to be rich in hits. Some 2.7% of all compounds tested hit in one or more screens of this group.

SMILES	KDM5B inhibitor	IP6K1 inh
CC(C)=CC(=O)NC(C)c1ccc(Cl)cc1Cl (stereo not given)	-	.
CC(C)NC(=O)c1ccnc(-c2nnc3ccc(Nc4ccccc4)nn23)c1	-	-
Cc1cc(C[C@@H]2COC[C@@H]2NC(=O)c2cnn3ccccc23)on1	28µM	-
CC1(C(=O)N2CCN(c3ccccn3)CC2)CCOCC1	112µM	-
Fc1ccc(-c2noc([C@@H]3Cc4nc[nH]c4CN3Cc3ccccc3)n2)cc1Cl	35µM	-
Cc1cc(C)cc(C(=O)NC(Cc2ccccc2)C(=O)N2CCN(c3ccccn3)CC2)c1 (stereo not given)	25µM	-
COc1ccc(-c2ccc3nnc(CNC(=O)c4cc(F)ccc4F)n3n2)cc1	28µM	-
O=S(=O)(CCNCc1cccc(Cl)c1)Cc1ccccc1	-	.
O=C(NCCCc1ccccc1)C1CCN(Cc2ccccc2-c2ccccc2F)CC1	.	-
CCc1ccc(C(=O)NCc2nnc3cc(-c4nc(C(C)C)no4)ccn23)cc1	-	-
CC(C)c1noc(-c2ccn3c(CNC(=O)c4ccc(F)cc4Cl)nnc3c2)n1	28.2µM	-
COC(=O)C1=CN(c2cccc(C(F)(F)F)c2)C=C(C(=O)OC)C1c1ccc(Cl)cc1	-	.
Cc1nn(-c2ccccc2)c2c1C(C(C)C)N(C1CN(C(=O)Cc3ccccc3)C1)C2=O (stereo not given)	.	-
Nc1ccc2ncnc(N3CCCC3)c2c1	28µM	-
Cc1ccc(NC(=O)c2cc3n(n2)CC(c2ccc4c(c2)OCO4)OC3)cc1Cl (stereo not given)	28µM	-
COc1cccc(CNC(=O)c2nc3sccn3c2-c2ccc(F)cc2)c1	.	-
O=C(NCc1cccs1)c1ccc2nnc(Cc3ccc(Cl)cc3)n2c1	.	-
COc1ccc2cnn(CC(=O)N3CCN(c4ccc(F)cc4)CC3)c(=O)c2c1OC	-	.
COCC(=O)Nc1ccc(-c2noc([C@@H]3CCCN3Cc3ccc(OC(F)(F)F)cc3)n2)cn1	-	-
COCCc1nc(CNC(=O)C(c2cccc(F)c2)N(C)C)no1 (stereo not given)	22µM	-
CC(=O)Nc1ccc(-c2c(C3CC3)nn(-c3cccc(C)c3)c2OC(C)=O)cc1	?	-
CCc1ccc(N2CC(c3noc(-c4ccc(N(C)C)cc4)n3)CC2=O)cc1 (stereo not given)	31.6µM	-
Cc1cccc(CC(=O)Nc2cccc(-c3nc4cccnc4s3)c2)c1	?	-
CCc1ccc(CNC(=O)C2CCN(C(=O)N3CC(CC)Oc4ccc(C)cc43)CC2)cc1 (stereo not given)	-	-
CC(C)C(C)(C#N)NC(=O)COc1ccccc1C(F)(F)F (stereo not given)	-	.
SMILES	KDM5B inhibitor	IP6K1 inh
Cc1cn2nc(C(=O)Nc3ccc4c(c3)OCO4)cc2c(N(C)Cc2ccccc2)n1	?	-
O=C1COc2ccc(Nc3ccc(Cl)cc3)nc2CN1Cc1nc2ccccc2s1	35.5µM	-
COc1ccc(-c2cc(C(=O)NCc3cccs3)nn3cnnc23)cc1	.	-
CNc1ncccc1C(=O)N[C@@H]1COCC[C@@H]1OCc1ccccc1	28µM	-
CCc1nc2c(c(-c3ccc(Cl)cc3)n1)CCN(CC1CCCCC1)CC2	-	-
CCCN(CC(=O)N(C)C)C(=O)c1cc(-c2ccco2)nc2ccccc12	-	.
CC(NC(=O)c1ccc(-c2ccc(N3CCCCCC3)nc2)cc1)c1cccnc1 (stereo not given)	-	-
COCc1nc2nccc(-c3ccsc3)n2n1	28µM	-
Cc1cc(C)c(NC(=O)CN(C)C(=O)CSc2ccc(Br)cc2)c(C)c1	-	.
CC(=O)NC1(C)CN(Cc2ccc(-c3ccc(Oc4ccccc4)cc3)s2)C1	?	-
COc1ccc(-c2ccc3ncc(Nc4ccnc(N5CCOCC5)c4)n3n2)cn1	-	-
CC(C)(C)CN1CCOC[C@H]1c1ncc(-c2cccc(Cl)c2)[nH]1	-	-
COc1cccc(-c2cn3cc(C(=O)NC4CCCCC4)nc3s2)c1	.	-
COc1ccc(-c2ncc(CN3CCCC4(C3)CN(C)C(=O)O4)cn2)cc1 (stereo not given)	14µM	-
CN(C)c1ccc(C(=O)N[C@H]2CO[C@H]3[C@@H]2OC[C@@H]3Nc2nccc(-c3cccs3)n2)cc1	?	-
Cn1cc(CN2C[C@@H]3C[C@H](C2)c2ccc(NC(=O)COc4ccccc4)c(=O)n2C3)c2ccccc21	28µM	-
Cn1ncc2c(C(=O)NCc3ccc4c(c3)OCO4)cc(-c3ccccc3C(F)(F)F)nc21	.	-
Cc1ccsc1CN1CC(Oc2ccc(-c3noc(C4CCOCC4)n3)cc2)C1	.	-
CCCCN(Cc1cccnc1)C(=O)c1cnc(-c2ccc(C)cc2)[nH]c1=O	-	-
CN1CCC(N2CC[C@H](c3nc4ccccc4[nH]3)C2)CC1	-	-
Cc1ccc(C)c(C(=O)CCC(=O)NC23CC4CC(CC(C4)C2)C3)c1	-	.
Cc1[nH]c2ccccc2c1C(=O)C(=O)Nc1ccc(Cl)c(Cl)c1	-	.
CCCCCCOc1ccc(C(=O)CCC(=O)O)cc1	-	.
CC1(COc2ccccc2)COc2ccc(C(=O)NCCOc3ccccc3)cc2N1 (stereo not given)	40µM	-
